Screening results as filed in PubChem BioAssay.
Most compounds without a hit are left out; they make up all but 6% or so of the library.
D1 potentiator: enhances dopamine response at the human D1 receptor. potentiation, % at 10 µM. P21728. 360,000 tested, 0.036% active. AID 504651. HEK293 TREx D1 cells, calcium flux, dopamine EC20 potentiation; in the data active means potentiation above about 30%; further: 0% is about no effect
D1 ag: human D1 receptor agonism | AID 504660 | 360,000 tested, 1% active | activation, % at 2 µM | P21728 | HEK293 T-REx D1 cells, calcium flux, agonist mode; in the data active means activation above about 30%; further: 0% is about no effect
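Agonism was scored from calcium flux recorded over 180 s (1 read/s) after pintool compound addition, following a 10-cycle baseline. Cells were inducible force-coupled HEK293 TREx D1, plated overnight at 30 C and loaded with no-wash calcium dye.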
BCR signal inh: blocks chronic active B-cell receptor signaling. ABC-DLBCL IkBa-CBG/CBR reporter, luminescence ratio, 4 h. Potency, µM (highest dose often 46.1 µM), for the others: at the top dose activity change, negative = inhibition, most hits filed as inhibitors. 340,000 tested, 0.05% active. AID 493014; active means well fitted inhibition curve with a large enough effect in the signal ratio, with a control signal flat, not every such curve was filed as active; inconclusive means small, poorly fitted or top-dose-only effect, or effect the other way, or a change in a side signal; the % refers to the signal ratio;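 further: potency means the concentration at half of the fitted maximal effect; plate controls were basal doxycycline-induced cells for no effect and cells given 10 µM MG132 for full effect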
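TMD8 human ABC-DLBCL cells with doxycycline-inducible IκBα–green luciferase fusion and unfused red luciferase, in 0.5% FBS medium; compounds up to 46 uM, 4 h at 37C. Green/red luminescence ratio, filter-overlap corrected, fitted to concentration-response curves.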
D1 antag: antagonists of human D1 dopamine receptor. 360,000 tested, 3.2% active. HEK293 TREx D1 cells, calcium flux, dopamine EC80; hits give low values. activity change, negative = inhibition, % at 10 µM. P21728; in the data active means activity change below about -30%; further: on the % scale 0 is the no-effect control and ±100 the full control effect
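After overnight tetracycline induction at 30 C, force-coupled D1 HEK293 cells took up a no-wash calcium dye at room temperature. Compounds were added and monitored 180 s, and the response to EC80 dopamine was then recorded.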
DRD3 antagonist: antagonists of human D3 dopamine receptor | P35462 | max response, negative = inhibition, % | D3R cells, DiscoveRx beta-arrestin luminescence, antagonist mode; hits give low values | 360,000 tested, 2.5% active; in the data active means max response below about -50%; inconclusive means no clear call, values can overlap the other calls; further: on the % scale 0 is the no-effect control and ±100 the full control effect
Target sequence (P35462 whole entry, looked up): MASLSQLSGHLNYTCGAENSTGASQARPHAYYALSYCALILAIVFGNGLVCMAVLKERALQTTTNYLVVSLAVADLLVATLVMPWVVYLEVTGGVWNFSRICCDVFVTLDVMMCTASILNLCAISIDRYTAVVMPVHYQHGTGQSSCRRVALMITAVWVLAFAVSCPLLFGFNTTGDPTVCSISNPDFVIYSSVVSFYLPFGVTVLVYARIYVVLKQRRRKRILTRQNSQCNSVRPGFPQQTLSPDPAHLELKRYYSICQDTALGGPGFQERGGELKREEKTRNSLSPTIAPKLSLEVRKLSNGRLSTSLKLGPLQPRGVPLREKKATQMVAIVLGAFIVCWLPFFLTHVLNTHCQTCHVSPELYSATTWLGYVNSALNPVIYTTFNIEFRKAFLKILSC
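Cells expressing the human receptor were seeded at 1500 cells/well, incubated overnight at 37 degrees C in 5% CO2, then exposed to library compounds with dopamine controls for 90 minutes at 37 degrees C before luminescent detection.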
DRD3 agonist: agonists of human D3 dopamine receptor; P35462; D3R DiscoveRx beta-arrestin cells, luminescence, 90 min; max activation, %; 410,000 tested, 0.58% active; AID 652048; in the data active means max activation above about 30%; further: 0% is about no effect
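Agonist-mode cell screen: cells plated at 1500/well and incubated overnight at 37 °C, then exposed to library compounds for 90 min at 37 °C. Detection reagent was added for 30–60 min at room temperature, and luminescence was read.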
Numbers without * were called inactive; ? = inconclusive; · = no result shown.

SMILES	D1 potentiator	D1 ag	BCR signal inh	D1 antag	DRD3 antagonist	DRD3 agonist
CC(C)(C)c1ccc(C2NC(=O)c3n[nH]c(-c4cccs4)c32)cc1 (stereo unspecified)	-1.5	4.9	·	18.5	·	2.0
CCc1ccc(C2c3c(oc4ccc(F)cc4c3=O)C(=O)N2c2nc(C)c(C(=O)OC)s2)cc1 (stereo unspecified)	-9.9	0.0	·	-69.3*	·	0.6
O=C(CCNC(=O)Cn1ccc2ccccc2c1=O)NCCN1CCc2ccccc2C1	-1.4	0.1	?	-6.4	-52.0*	-15.7
CCOc1ccc2ccccc2c1/C=N/n1cncn1	4.3	13.1	?	-47.2*	2.6	1.4
NC(=O)CC[C@H](NC(=O)c1ccc(F)cc1)C(=O)OCC(=O)Nc1c(F)c(F)c(F)c(F)c1F	-3.0	3.6	-1.1%	-7.0	11.4	-2.5
O=C(CCCCCCN1C(=O)c2ccccc2C1=O)N1CCC(c2ccccc2)C1 (stereo unspecified)	-10.7	23.5	?	-44.4*	-3.0	-4.4
Cn1c(N)c(C(=O)COC(=O)c2cc(C3CC3)nc3ccccc23)c(=O)n(C)c1=O	-5.2	-3.0	0.0%	-4.5	124.9	36.3*
CC1=CC(=C(C#N)c2nc3ccccc3s2)C=C(C)N1CC1CCCO1 (stereo unspecified)	-5.5	42.6*	3.1%	6.5	-17.0	-10.2
CCOC(=O)c1c(C)oc2ccc(N(C(=O)c3ccncc3)S(=O)(=O)c3ccc(Br)cc3)cc12	-4.8	2.5	?	-56.7*	·	2.3
O=C1CCCC(=O)N1c1ccc(N2CCN(c3ccc([N+](=O)[O-])cc3)CC2)c([N+](=O)[O-])c1	-0.7	1.4	-1.7%	-16.4	·	·
COc1cc(NC(=O)c2cccc([N+](=O)[O-])c2C)ccc1NC(=O)c1ccco1	-2.2	0.3	?	-36.1*	6.6	2.7
Cc1ccc(N=CC=C2OC(C)(C)C(C)(C)O2)c(C)c1	-2.6	1.0	-11.3%	-41.9*	18.8	1.1
Cc1ccc(-n2ncc3c(Nc4cccc(C)c4)ncnc32)cc1	-9.0	4.5	?	-33.2*	·	-8.7
Clc1ccc(SCCOCCN2CCOCC2)cc1	-4.8	5.4	0.2%	-21.2	?	-23.3
CN1CCC(=NOc2ccc([N+](=O)[O-])cc2)CC1	-9.2	10.7	16.8%	-51.9*	9.0	-7.2
CC(=O)c1sc2nc(-c3cccs3)cc(C(F)(F)F)c2c1N	-0.1	180.0*	1.6%	5.2	0.0	3.6
COc1ccc(NC(=O)c2ccc(COc3ccccc3)o2)c(OC)c1	-12.9	5.6	8.8%	-30.9*	3.8	5.1
c1ccc(-c2nc3c4ccccc4ccn3c2Cc2ccsc2)cc1	·	·	·	·	-12.3	-15.3
COc1ccccc1C(=O)n1nc(-c2ccco2)nc1N	-1.7	-0.1	24.5%	-82.0*	4.7	-0.5
O=C(O)Cn1ccnc1[N+](=O)[O-]	·	·	·	·	15.9	-6.0
CCOC(=O)C1=C(CNCCOc2ccc(OC)cc2)NC(=O)NC1c1ccc2c(c1)OCO2 (stereo unspecified)	-3.0	8.9	-10.6%	-33.5*	-7.5	3.2
CNC(=O)c1[nH]cnc1C(=O)N[C@@H](C)C(=O)OCc1ccccc1	2.7	7.4	9.7%	-33.5*	35.2	34.6*
Cn1c(=O)c2c(nc(N3CCOCC3)n2Cc2ccccc2F)n(C)c1=O	2.5	-0.1	·	6.7	·	1.7
O=C(COC(=O)c1cc(S(=O)(=O)N2CCOCC2)ccc1Cl)Nc1ccc(Cl)cn1	·	·	·	·	7.9	8.3
COc1ccc2[nH]c3c(c2c1)CCN1C(=O)C(CC(=O)NCCC2=CCCCC2)C[C@H](C(=O)N2CCOCC2)[C@@]31CCC1CCCC1 (stereo partly specified)	·	·	-0.9%	·	-52.2*	29.6
SMILES	D1 potentiator	D1 ag	BCR signal inh	D1 antag	DRD3 antagonist	DRD3 agonist
Cc1cc(C)cc(NC(=S)N(CCCN2CCN(C)CC2)Cc2cccs2)c1	-5.6	11.0	?	-1.6	5.4	-9.2
CC(C)(C)/C(O)=C(/C#N)c1nc2ccccc2[nH]1	0.2	1.4	-1.7%	3.2	?	0.5
Cc1oc(-c2cccc(Cl)c2)nc1CN1CCC(C(=O)N2CCN(c3ccccn3)CC2)CC1	·	·	·	·	-50.6*	-12.8
Cc1ccc2nc(-c3ccccc3)c(Cc3ccccc3C(F)(F)F)n2c1	·	·	·	·	-54.2*	-17.6
CN1/C(=C\C=C2/SC(=S)NC2=O)C(C)(C)c2ccccc21	12.4	436.1*	18.3%	-28.7	-53.0*	-8.2
CC(OC(=O)CC1CCCC1)C(=O)Nc1ccc(Cl)cn1 (stereo unspecified)	-5.0	0.6	2.4%	3.9	-53.9*	-2.5
O=C(Nc1ccccc1C(F)(F)F)c1noc2c1CCCC2	0.2	4.4	·	-0.5	·	2.7
C[C@@H](CN(C)C)CN1c2ccccc2Sc2ccccc21	·	·	·	·	·	-29.5
CC(=O)N1CCCc2cc(S(=O)(=O)NCc3ccc(C)cc3)ccc21	-14.4	10.9	-5.0%	-37.3*	104.2	2.6
O=C(COC(=O)CNC(=O)C1CCCCC1)Nc1ccccc1	·	·	0.6%	·	-8.1	-4.5
O=C1CC2(CCCC2)CC(=O)N1CCNCC1COc2ccccc2O1 (stereo unspecified)	·	·	·	·	·	-25.5
O=C(c1ccco1)N1CCN(C/C=C/c2ccccc2)CC1	-0.8	3.0	?	9.8	-108.7*	-19.7
O=C(C1CCCCC1)N1C[C@@H](O)[C@H](n2cc(C3CC3)nn2)C[C@@H]1c1ccccc1	·	·	·	·	20.9	2.0
Cc1cc(-c2nnc(-c3cc4ccccc4oc3=O)o2)c(C)n1-c1ccccc1	-0.7	2.7	-0.7%	-42.6*	-3.8	-5.1
CCCC(=O)Nc1cccc(-c2nc3cc(C)c(C)cc3o2)c1C	-0.5	-0.2	·	6.3	·	9.4
CC(=O)Cc1nsc(NC(=O)c2ccccc2)n1	-4.0	2.2	0.7%	-7.7	10.8	-1.0
O=[N+]([O-])c1ccccc1OCCNCc1ccccc1	-12.9	8.7	0.8%	-23.8	-85.8*	24.5
CCn1nc(-c2ccccc2)c(-c2ccccc2)c(C(=O)OCCOC)c1=O	5.0	3.8	·	-17.5	·	5.2
Fc1ccc(F)c(NC(=S)NCCc2ccccc2)c1	1.0	5.7	?	-8.9	-25.2	-7.5
CC(=O)c1sc(NC(=O)CCc2ccccc2)nc1C	·	·	·	·	-8.3	3.7
COc1ccc(Cl)cc1S(=O)(=O)N1CCN(S(=O)(=O)c2ccc3c(c2)OCCO3)CC1	5.5	3.2	·	-7.7	·	·
